Rce1 inh: inhibitors of yeast Ras-converting enzyme | AID 2563 | Q03530 | calls only | 290,000 compounds, 0.27% hits | yeast membranes, quenched prenylated peptide cleavage fluorescence;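 active means fall in fluorescence gain of 50% or more versus controls, with final raw signal at or below 3038400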;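 further: plate controls were neutral control wells for no effect and wells lacking membranes for full effect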
PLC-beta3 inh: PLC-beta3 (human) inhibition, primary screen; AID 720704; Q01970; Purified PLC-beta3, fluorogenic substrate, fluorescence; 370,000 compounds, 0.18% hits; inhibition, % at 12.2 µM; in the data active means inhibition above about 11%;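 further: 0% = median of compound wells on plate and 100% = full blocker control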
PLCg1 inh: inhibitors of human phospholipase C gamma1. purified PLC-gamma1, fluorogenic substrate, fluorescence. inhibition, % at 12.2 µM. P19174. 370,000 compounds, 0.84% hits; in the data active means inhibition above about 9.5%
PfM18AAP inh-1: blocks P. falciparum M18 aspartyl aminopeptidase | 290,000 compounds, 1.2% hits | inhibition, % at 7.35 µM | recombinant PfM18AAP, H-Glu-NHMec fluorogenic cleavage;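 active means inhibition above the campaign mean inhibition over all tested compounds plus 3 SD, cut at about 28% in these data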;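 further: 0% = plate median of test compound wells and 100% = 2 mM ZnCl2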
GC-B act: GC-B (human) receptor activation; activation, % at 10 µM; 370,000 compounds, 0.11% hits; HEK293-GC-B cells, CNP EC30, cGMP TR-FRET; 0% at EC30 CNP, 100% saturating CNP;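 active means activation at 10 µM reaching about 35% in either raw or pattern-adjusted values, limit read from the data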
Target sequence (P20594 whole entry, looked up): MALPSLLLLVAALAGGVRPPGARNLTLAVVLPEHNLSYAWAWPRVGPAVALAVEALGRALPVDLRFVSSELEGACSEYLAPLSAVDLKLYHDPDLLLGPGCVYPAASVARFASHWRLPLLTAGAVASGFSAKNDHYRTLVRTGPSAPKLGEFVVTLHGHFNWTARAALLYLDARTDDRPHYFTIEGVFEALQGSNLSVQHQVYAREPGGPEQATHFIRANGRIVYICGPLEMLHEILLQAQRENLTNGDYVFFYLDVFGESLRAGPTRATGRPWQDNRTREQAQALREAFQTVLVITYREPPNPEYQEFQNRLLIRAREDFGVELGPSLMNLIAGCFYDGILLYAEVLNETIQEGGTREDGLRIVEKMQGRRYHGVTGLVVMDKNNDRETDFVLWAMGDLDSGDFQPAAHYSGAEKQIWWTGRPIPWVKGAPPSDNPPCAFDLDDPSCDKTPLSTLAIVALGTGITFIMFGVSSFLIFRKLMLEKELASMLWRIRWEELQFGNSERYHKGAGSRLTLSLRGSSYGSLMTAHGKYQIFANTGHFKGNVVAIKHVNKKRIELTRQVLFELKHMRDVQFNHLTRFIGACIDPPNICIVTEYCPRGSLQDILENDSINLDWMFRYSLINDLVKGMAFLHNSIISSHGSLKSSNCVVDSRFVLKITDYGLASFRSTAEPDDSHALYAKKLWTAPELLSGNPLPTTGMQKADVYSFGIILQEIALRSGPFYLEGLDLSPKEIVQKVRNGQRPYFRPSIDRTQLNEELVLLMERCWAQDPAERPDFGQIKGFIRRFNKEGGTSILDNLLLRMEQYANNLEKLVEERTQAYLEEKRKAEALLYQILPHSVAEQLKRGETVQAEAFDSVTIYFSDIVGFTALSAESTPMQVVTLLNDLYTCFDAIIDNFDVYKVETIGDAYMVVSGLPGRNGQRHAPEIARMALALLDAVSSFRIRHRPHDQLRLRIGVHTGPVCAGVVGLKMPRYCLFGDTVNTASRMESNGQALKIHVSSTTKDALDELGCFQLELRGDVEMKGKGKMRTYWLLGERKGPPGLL
GC-A act: GC-A (human) enzyme activation. HEK293 GC-A cells, cGMP TR-FRET, EC30 ANP; 0% at EC30 ANP, 100% saturating ANP. activation, % at 10 µM. 370,000 compounds, 0.14% hits; in the data active means activation above about 40%
PfM18AAP inh-2: confirmation of Plasmodium falciparum M18 aspartyl aminopeptidase inhibitors. inhibition, % at 7.35 µM. AID 2170. 2,400 compounds, 28% hits. recombinant PfM18AAP, H-Glu-NHMec fluorogenic cleavage. shares compounds with PfM18AAP inh-1;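 active means mean inhibition over replicate wells above the hit cutoff set for the earlier primary screen, cut at about 29% in these data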;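 further: 0% = median of test compound wells and 100% = 2 mM ZnCl2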
CTSL1 confirm: counter-screen for PFM18AAP inhibitors: confirmation of human cathepsin L inhibitors. AID 2178. inhibition, % at 5.96 µM. purified cathepsin L1, Z-Leu-Arg-MCA fluorescence. shares compounds with PfM18AAP inh-1. 2,400 tested, under 10 active;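 active means average inhibition across replicates above the hit cutoff set in the earlier primary screen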;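 further: 0% = median of test compound wells and 100% = Z-Phe-Ala-diazomethylketone 1 µM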
Starred values were filed as active, the others as inactive; i = inactive; x = no result shown. Compounds with a hit are over-represented: about 2.2% of the library has one in this group of screens.

SMILES	Rce1 inh	PLC-beta3 inh	PLCg1 inh	PfM18AAP inh-1	GC-B act	GC-A act	PfM18AAP inh-2	CTSL1 confirm
COc1cc(/C=C(\C#N)C(=O)c2c[nH]c3ccccc23)cc(OC)c1O	i	-47	-32	36*	-6	-10	7	2
O=C1C=C(NNC(=O)c2cccnc2)CC(c2ccco2)C1 (stereo not drawn)	i	-115	-84	35*	-2	2	-29	9
CC1(c2nnnn2C2CCCCC2)CCCC(=O)N1CCc1ccc(O)cc1 (stereo not drawn)	x	1	1	x	5	-1	x	x
CC(=O)Oc1ccc(C(=O)O)cc1OC(C)=O	i	-1	1	70*	10	4	50*	-5
COc1cc(C=Nn2c(-c3cc(C)[nH]n3)n[nH]c2=S)cc(Br)c1O	x	1	3	x	-8	2	x	x
Cc1cccc(OCCSc2nc(N)cc(N)n2)c1	i	-6	-2	42*	3	5	8	0
CCOC(=O)C1(Cc2ccccc2)CCN(Cc2cccc(C#N)c2)CC1	x	3	0	x	2	-1	x	x
CN(C)c1ccc(C2Nc3cccc4cccc(c34)N2)cc1	i	-12	-8	37*	-3	5	-11	-5
O=S(=O)(c1ccc(NC(=S)N2CCN(c3ccc(O)cc3)CC2)cc1)N1CCOCC1	i	4	0	34*	4	-2	2	-5
Cc1nn(-c2ccccc2)c2c1C(c1ccc([N+](=O)[O-])cc1)C(C#N)=C(N)O2 (stereo not drawn)	i	-2	2	28	-2	-3	0	-1
Cc1cccc(C(=O)NNC(=O)c2c(-c3ccccc3Cl)noc2C)c1O	i	-14	-3	39*	3	6	-4	0
Nc1ccc(C(=O)Oc2ccc([N+](=O)[O-])cc2)c(O)c1	i	x	x	19	x	x	-52	-3
Cc1ccc(O)c(Nc2c3ccccc3nc3ccccc23)c1	i	-272	-184	43*	-11	-33	-48	5
CCc1cccc(CC)c1NC(=S)NCCc1ccc(O)c(O)c1	i	-4	-1	65*	-2	0	40*	-9
CCC(CC)c1nnc(NC(=O)c2ccc3c(c2)OCO3)s1	i	-4	-2	36*	-4	3	-27	1
Cc1cc(OCC(=O)Nn2cnnc2)ccc1Br	i	x	x	56*	4	0	59*	-7
O=[N+]([O-])c1cc(Br)c(O)c(/C=N/Nc2nnnn2-c2cccc3ccccc23)c1	i	-31	-21	38*	1	1	-5	-7
COc1cccc(C(=O)N[C@@H](CC(C)C)C(=O)N2CCC[C@H]2C(=O)NCc2ccccc2)c1	x	1	4	x	-2	-1	x	x
CN1/C(=C\C(=O)COC(=O)c2ccc(O)c(O)c2)C(C)(C)c2ccccc21	i	-75	-79	45*	5	-1	6	-2
Cc1ccc(OCCn2c(CCNC(=O)c3ccc(F)cc3F)nc3ccccc32)cc1	x	7	9	x	-9	-6	x	x
COc1ccc(C(=O)Nn2cnnc2)cc1OC	i	-7	0	43*	3	0	26	-1
CCN1CCc2c(sc(NC(=S)NC(=O)c3ccccc3)c2C#N)C1	i	-12	-5	38*	2	5	-29	2
CCOC(=O)c1nc2sc(C)c(C)c2c(=O)[nH]1	i	-464	-437	1	-1	-1	x	x
O=C1CC(N2CCN(c3ccc(F)cc3)CC2)C(=O)N1Cc1ccccc1 (stereo not drawn)	i	1	-2	3	3	-3	x	x
O=C(CSc1nn(-c2ccccc2)c(=S)s1)Nn1cnnc1	x	4	4	53*	8	-4	73*	0
SMILES	Rce1 inh	PLC-beta3 inh	PLCg1 inh	PfM18AAP inh-1	GC-B act	GC-A act	PfM18AAP inh-2	CTSL1 confirm
Cc1ccc2sc(NNC(=O)C3COc4ccccc4O3)nc2c1C (stereo not drawn)	x	-12	-7	41*	-5	4	3	3
Nn1cnnc1N/N=C/c1ccc(Cl)cc1Cl	i	-1	6	48*	-4	-1	-21	1
Nn1c(Cc2cccc3ccccc23)n[nH]c1=S	i	-4	-1	32*	-3	-4	-5	2
Cc1ccc(NC(=O)NNc2cccc(Cl)n2)cc1	i	1	1	53*	2	5	24	-5
O=C(c1ccc(-c2ccc([N+](=O)[O-])cc2Cl)o1)N1CCOCC1	i	-4	0	39*	1	0	-20	4
Cc1ccc(Cl)cc1NC(=O)Nn1cnnc1	i	-5	1	76*	6	1	61*	-5
COc1ccc(NC(=O)NNC(=O)CCc2ccc(O)c(O)c2)cc1OC	i	-94	-70	82*	6	2	61*	-2
Cc1cccc(NC(=O)n2ccc3ccc(-c4ccc5cc[nH]c5c4)cc32)c1	x	-195	-142	x	0	-11	x	x
Cc1cc(C)nc(SCC(=O)c2cc3ccccc3oc2=O)n1	i	-23	-17	40*	-2	-3	-8	2
O=C(CSc1nc2ccccc2nc1N1CCCCC1)N1CCN(S(=O)(=O)c2ccccc2)CC1	x	-7	-6	x	-1	-1	x	x
Cc1cc(NC(=O)CSc2nnc(Cc3ccccc3)o2)no1	i	1	-5	40*	-9	0	-35	2
CC(C)CCOCC(O)CCC(=O)NNC(=S)Nc1ccccc1 (stereo not drawn)	i	-2	1	8	2	0	x	x
CC(C)NC(=O)c1c(O)c2cccc3c2n(c1=O)CCC3	i	-7	-2	-3	-8	1	x	x
CCn1cnc2c1c(=O)[nH]c(=O)n2Cc1ccccc1	i	x	x	-51	x	x	x	x
O=C(CCCn1c(SCC(=O)c2ccc(O)c(O)c2)nc2ccccc2c1=O)NCC1CCCO1 (stereo not drawn)	i	1	2	53*	-7	-2	38*	3
C/C(=N/Nc1nc(-c2ccccc2)cc(-c2ccc(F)cc2)n1)c1cccc(N)c1	i	-21	-17	36*	-1	0	-8	3
N#Cc1c(C(F)(F)F)cc(-c2ccco2)nc1SCc1ccncc1	i	-172	-145	44*	0	8	-43	7
O=C(Nc1ccc2c(c1)Cc1ccccc1-2)NC1CCCCN(Cc2ccc(Cl)cc2)C1=O (stereo not drawn)	x	-3	4	x	1	-1	x	x
CCOC(=O)[C@]12CCCCC/C=C\1N(CCc1ccc(Cl)cc1)C(=O)[C@H]2CC(=O)NCCC(C)C	x	0	2	x	0	-1	x	x

Bioassay records from PubChem.
